Test results: PubChem BioAssay (NCI)
Compounds without any hit were thinned out: in the full panel of roughly 83,000, 20% have a hit.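 Step 1: grow cells in 96-well plates. Step 2: add test compound at a single concentration. Step 3: incubate 48 h. Step 4: record percent growth.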 Values without a mark were called inactive. Activity calls are given as the source filed them. The calls were made as follows: active = growth percent below 10; inactive = the rest.

system: HL-60(TB) leukemia; test: NCI-60 one-dose screen, 48 h (100 = growth as untreated, 0 = no growth, -100 = all killed); settings: 10 µM unless noted

| Compound | growth |
| --- | --- |
| O=C(CC(C(=O)c1ccccc1)N1CCOCC1)c1ccccc1 (stereo unspecified) | 55.4% |
| N#CCCN1C/C(=C/c2ccccc2)C(=O)/C(=C/c2ccccc2)C1 | 43.2% |
| C=C1C(=O)O[C@H]2[C@H]1CC/C(COC(=O)NCc1c[nH]c3ccc(Br)cc13)=C\CC[C@@]1(C)O[C@@H]21 | -26.9% (active) |
| CN1CCN(Cc2ccc(NC(=O)c3cncc(C#Cc4cnccc4C#N)c3)cc2C(F)(F)F)CC1 | 24.7% |
| Cc1cc(N2CCCC2)nc(N(CCCNc2ccnc3cc(Cl)ccc23)Cc2ccccn2)n1 | 23.4% |
| Cc1ccc(C2=C/C(=C/c3ccc(Br)cc3)C(=O)N2CCc2ccc(S(N)(=O)=O)cc2)cc1 | 96.7% |
| Clc1ccc(C2CC(c3cccc(Nc4ccncc4)c3)=NN2c2ccccc2)cc1 (stereo unspecified) | -38.6% (active) |
| C=C1C(=O)O[C@H]2[C@H]1CC/C(COC(=O)NCc1ccc(Cn3c(=O)sn(CCCl)c3=O)cc1)=C\CC[C@@]1(C)O[C@@H]21 | -21.4% (active) |
| CCN1CCN(c2cc(C(=O)Nc3cccc(Nc4ccc5c(OC)cccc5n4)c3)cc(C(F)(F)F)c2)CC1 | 62.6% |
| CCOC1Oc2ccccc2C(=O)/C1=N/c1nccs1 (stereo unspecified) | 106% |
| O=C(Nc1ccc(NC(=O)c2cc(=O)[nH]c3ccccc23)cc1)Nc1cccc(Cl)c1 | 78.7% |
| CC1(C)/C(=C\CO)C2CCC1C2 (stereo unspecified) | 94.1% |
| CC(C)=CCC[C@](C)(O)[C@H]1CC[C@]2(C)[C@@H]1CC[C@@H]1[C@@]3(C)CC/C(=N/O)C(C)(C)[C@@H]3CC[C@]12C | 5.25% [100 µM] (active) |
| Clc1cc(Cl)c(Cl)nn1 | 69.7% |
| N#CC(=C1C=CC(=NO)C=C1)c1ccccc1 | 4.88% (active) |
| CCCc1cc(=O)n2c(C(=O)Nc3ccccc3OC)c(C(=O)Nc3ccc(F)cc3)sc2n1 | 47.1% [30 µM] |
| O=C(O)Cc1ccc(O)c(O)c1 | 82.1% |
| CN1CCN(Cc2ccc(NC(=O)c3cncc(C#Cc4cnc(N)cc4C#N)c3)cc2C(F)(F)F)CC1 | 4.46% (active) |
| N#Cc1ccc(NC(=O)c2sc3nc4c(cc3c2N)C(=O)CCC4)cc1 | 81% |
| CCN(CC)CCOc1ccc2ccc(=O)oc2c1 | 3.42% (active) |
| CCCCCn1c(C)cc(/C=C\c2ccc3cc(C)ccc3[n+]2C)c1C | -6.41% (active) |
| COc1cc(/C=C2\CN(C)C/C(=C\c3cc(CN4CCCCC4)c(O)c(OC)c3)C2=O)cc(CN2CCCCC2)c1O | 11% |
| Cc1cc(O[C@@H]2O[C@@H](C)[C@H](O)[C@@H](O)[C@H]2O)c2c3c(c(O[C@@H]4O[C@@H](C)[C@H](O)[C@@H](O)[C@H]4O)cc2c1)C(=O)c1c(O)cccc1C3=O | 64.9% |
| O=C(Oc1ccccc1)C(Br)C(Br)c1ccccc1 (stereo unspecified) | 2.65% (active) |
| N#Cc1nc2c(S(=O)(=O)c3ccc(Cl)cc3)c(N)n(Nc3cccc(Cl)c3)c2nc1C#N | 40.1% |
| COc1cccc(/C=C/C(=O)c2c(C)nc3ccccc3c2/C=C/c2ccc(C)cc2)c1OC | 36% |
